PubChem BioAssay AID1159580 (chemical genetic matrix, 2015)
Where “and” joins values, the source holds several entries; their conditions need not be identical. Equal entries are not always repeated. In all, about 5,500 compounds went through this assay and about 2,000 (36%) were called active. About 18% were inconclusive and are not listed. No stated cut-off is given here; in the data, active means normalized growth mostly below about 0.91 (no sharp cut-off); inconclusive means no clear call, values can overlap the other calls; inactive means mostly above about 0.92. Some of the results follow.

Test: chemical genetic growth profiling, strain panel (AID 1159580);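 further: tested at 20 µM; growth read once vehicle control cultures reached saturation at 30 °C; 1 = growth at the plate median or of vehicle wells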
Details: S. cerevisiae deletion strains, growth OD

Measured: normalized growth

O=C(O)CCCc1ccccc1
1 (inactive) and 0.818 (active): locus YHR030C, strain SLT2, stronger effect = lower value
0.998 (inactive) and 0.811 (active): locus YJL095W, strain BCK1, stronger effect = lower value
inactive: locus YAL021C, strain ccr4, stronger effect = lower value 0.962 | locus YAL026C, strain drs2, stronger effect = lower value 0.989 | locus YAL030W, strain snc1, stronger effect = lower value 0.988 | locus YBL061C, strain skt5, stronger effect = lower value 0.991 | locus YBR009C, strain hhf1, stronger effect = lower value 0.988 | locus YBR021W, strain FUR4, stronger effect = lower value 0.955 | locus YBR023C, strain chs3, stronger effect = lower value 0.994 | locus YBR171W, strain sec66, stronger effect = lower value 0.975 | locus YBR229C, strain ROT2, stronger effect = lower value 0.999 | locus YBR231C, strain swc5, stronger effect = lower value 1 | locus YBR279W, strain paf1, stronger effect = lower value 0.974 | locus YCL011C, strain gbp2, stronger effect = lower value 0.98 | locus YCL016C, strain dcc1, stronger effect = lower value 0.985 | locus YCL029C, strain bik1, stronger effect = lower value 0.982 | locus YCL069W, strain vba3, stronger effect = lower value 0.981 | locus YCR088W, strain abp1, stronger effect = lower value 0.973 | locus YDL005C, strain med2, stronger effect = lower value 0.979 | locus YDL035C, strain GPR1, stronger effect = lower value 1.01 | locus YDL040C, strain nat1, stronger effect = lower value 0.989 | locus YDL074C, strain BRE1, stronger effect = lower value 1 | locus YDL101C, strain DUN1, stronger effect = lower value 1 | locus YDL185W, strain tfp1, stronger effect = lower value 0.948 | locus YDL192W, strain arf1, stronger effect = lower value 0.996 | locus YDR001C, strain nth1, stronger effect = lower value 0.977 | locus YDR069C, strain doa4, stronger effect = lower value 1 | locus YDR101C, strain arx1, stronger effect = lower value 0.941 | locus YDR137W, strain rgp1, stronger effect = lower value 1 | locus YDR150W, strain NUM1, stronger effect = lower value 0.998 | locus YDR159W, strain sac3, stronger effect = lower value 0.981 | locus YDR162C, strain NBP2, stronger effect = lower value 1 | locus YDR195W, strain ref2 1.04 | locus YDR297W, strain sur2, stronger effect = lower value 0.991 | locus YDR318W, strain mcm21, stronger effect = lower value 0.986 | locus YDR334W, strain swr1, stronger effect = lower value 0.978 | locus YDR335W, strain msn5, stronger effect = lower value 0.988 | locus YDR388W, stronger effect = lower value 0.999 | locus YDR392W, strain spt3, stronger effect = lower value 0.963 | locus YDR502C, strain sam2, stronger effect = lower value 0.981 | locus YEL003W, strain gim4, stronger effect = lower value 0.986 | locus YEL037C, strain rad23, stronger effect = lower value 0.989 | locus YEL061C, strain CIN8 (second series), stronger effect = lower value 0.983 | locus YEL061C, strain CIN8, stronger effect = lower value 0.999 | locus YER015W, strain faa2, stronger effect = lower value 1 | locus YER016W, strain bim1, stronger effect = lower value 0.989 | locus YER110C, stronger effect = lower value 1 | locus YER111C, strain swi4, stronger effect = lower value 0.992 | locus YER155C, strain BEM2 (second series), stronger effect = lower value 1.01 | locus YER155C, strain BEM2, stronger effect = lower value 0.975 | locus YER167W, strain BCK2, stronger effect = lower value 1 | locus YFR010W, strain ubp6, stronger effect = lower value 0.997 | locus YGL078C, strain dbp3, stronger effect = lower value 0.933 | locus YGL086W, strain mad1, stronger effect = lower value 0.97 | locus YGL167C, strain pmr1, stronger effect = lower value 0.995 | locus YGL173C, strain kem1, stronger effect = lower value 0.997 | locus YGL227W, strain vid30, stronger effect = lower value 0.977 | locus YGL240W, strain doc1, stronger effect = lower value 1 | locus YGL248W, strain PDE1, stronger effect = lower value 0.997 | locus YGL253W, strain hxk2, stronger effect = lower value 0.974 | locus YGR135W, strain pre9, stronger effect = lower value 1.04 | locus YGR229C, strain SMI1, stronger effect = lower value 1.01 | locus YGR252W, strain gcn5, stronger effect = lower value 0.939 | locus YHR013C, strain ard1, stronger effect = lower value 1.01 | locus YHR027C, strain rpn1, stronger effect = lower value 1.01 | locus YHR079C, strain IRE1 (second series), stronger effect = lower value 0.975 | locus YHR094C, strain hxt1, stronger effect = lower value 0.995 | locus YHR129C, strain ARP1, stronger effect = lower value 0.993 | locus YHR142W, strain chs7, stronger effect = lower value 0.988 | locus YHR200W, strain rpn10, stronger effect = lower value 0.996 | locus YIL066C, strain RNR3, stronger effect = lower value 0.999 | locus YIL073C, strain SPO22, stronger effect = lower value 1.06 | locus YIR030C, strain dcg1, stronger effect = lower value 0.988 | locus YJL092W, strain hpr5, stronger effect = lower value 0.985 | locus YJL095W, strain BCK1 (second series), stronger effect = lower value 0.989 | locus YJL115W, strain asf1, stronger effect = lower value 0.986 | locus YJL129C, strain trk1, stronger effect = lower value 0.983 | locus YJL134W, strain LCB3, stronger effect = lower value 1.01 | locus YJL154C, strain vps35, stronger effect = lower value 0.976 | locus YJL164C, strain tpk1, stronger effect = lower value 0.987 | locus YJL166W, strain qcr8, stronger effect = lower value 0.992 | locus YJL168C, strain set2, stronger effect = lower value 0.998 | locus YJL187C, strain SWE1 (second series), stronger effect = lower value 0.99 | locus YJL187C, strain SWE1, stronger effect = lower value 0.99 | locus YJR043C, strain POL32, stronger effect = lower value 0.98 | locus YJR075W, strain HOC1, stronger effect = lower value 1.01 | locus YKL009W, strain mrt4, stronger effect = lower value 1 | locus YKL160W, strain elf1, stronger effect = lower value 0.969 | locus YKR001C, strain vps1, stronger effect = lower value 0.951 | locus YKR026C, strain gcn3, stronger effect = lower value 0.98 | locus YKR091W, strain srl3, stronger effect = lower value 0.98 | locus YLL001W, strain dnm1, stronger effect = lower value 0.995 | locus YLL026W, stronger effect = lower value 0.985 | locus YLL041C, strain sdh2, stronger effect = lower value 0.989 | locus YLR027C, strain aat2, stronger effect = lower value 0.984 | locus YLR039C, strain RIC1, stronger effect = lower value 1.01 | locus YLR058C, strain SHM2, stronger effect = lower value 1 | locus YLR102C, strain apc9, stronger effect = lower value 0.994 | locus YLR221C, strain rsa3, stronger effect = lower value 0.955 | locus YLR258W, strain gsy2, stronger effect = lower value 0.98 | locus YLR262C, strain YPT6 (second series), stronger effect = lower value 0.968 | locus YLR262C, strain YPT6, stronger effect = lower value 1.01 | locus YLR268W, strain sec22, stronger effect = lower value 0.985 | locus YLR320W, strain mms22, stronger effect = lower value 0.992 | locus YLR330W, strain CHS5, stronger effect = lower value 0.998 | locus YLR342W, strain FKS1 (second series), stronger effect = lower value 1.05 | locus YLR342W, strain FKS1, stronger effect = lower value 1.01 | locus YLR357W, strain rsc2, stronger effect = lower value 1 | locus YLR370C, strain arc18, stronger effect = lower value 0.977 | locus YLR371W, strain rom2, stronger effect = lower value 0.99 | locus YLR384C, strain iki3, stronger effect = lower value 0.989 | locus YLR418C, strain cdc73, stronger effect = lower value 1.02 | locus YML016C, strain PPZ1, stronger effect = lower value 1.01 | locus YML032C, strain rad52, stronger effect = lower value 0.982 | locus YML120C, strain ndi1, stronger effect = lower value 1 | locus YML124C, strain tub3, stronger effect = lower value 0.986 | locus YMR058W, strain fet3, stronger effect = lower value 0.989 | locus YMR078C, strain ctf18, stronger effect = lower value 0.992 | locus YMR125W, strain sto1, stronger effect = lower value 0.999 | locus YMR129W, stronger effect = lower value 0.978 | locus YMR205C, strain PFK2, stronger effect = lower value 0.972 | locus YMR223W, strain ubp8, stronger effect = lower value 1.02 | locus YMR231W, strain pep5, stronger effect = lower value 0.985 | locus YMR307W, strain GAS1, stronger effect = lower value 1.1 | locus YNL067W, strain RPL9B, stronger effect = lower value 0.981 | locus YNL071W, strain lat1, stronger effect = lower value 0.992 | locus YNL209W, strain ssb2, stronger effect = lower value 1.01 | locus YNL233W, strain BNI4, stronger effect = lower value 1 | locus YNL248C, strain rpa49, stronger effect = lower value 0.907 | locus YNL250W, strain rad50, stronger effect = lower value 0.925 | locus YNL271C, strain bni1, stronger effect = lower value 0.943 | locus YNL298W, strain CLA4, stronger effect = lower value 0.955 | locus YNL307C, strain MCK1, stronger effect = lower value 0.992 | locus YNL322C, strain KRE1 (second series), stronger effect = lower value 0.954 | locus YNR049C, strain mso1, stronger effect = lower value 0.975 | locus YNR052C, strain pop2, stronger effect = lower value 0.986 | locus YOL012C, strain htz1 1.62 | locus YOL147C, strain pex11, stronger effect = lower value 0.987 | locus YOR001W, strain rrp6, stronger effect = lower value 0.962 | locus YOR061W, strain CKA2, stronger effect = lower value 1 | locus YOR069W, strain VPS5, stronger effect = lower value 1 | locus YOR070C, strain gyp1, stronger effect = lower value 0.988 | locus YOR080W, strain dia2, stronger effect = lower value 0.994 | locus YOR083W, strain WHI5, stronger effect = lower value 0.975 | locus YOR106W, strain vam3, stronger effect = lower value 0.988 | locus YOR136W, strain idh2, stronger effect = lower value 0.976 | locus YOR144C, strain elg1, stronger effect = lower value 0.996 | locus YOR184W, strain ser1, stronger effect = lower value 0.988 | locus YOR265W, strain rbl2, stronger effect = lower value 0.989 | locus YOR270C, strain vph1, stronger effect = lower value 0.991 | locus YOR290C, strain snf2, stronger effect = lower value 0.962 | locus YOR316C, strain cot1, stronger effect = lower value 0.998 | locus YPL051W, strain arl3, stronger effect = lower value 0.988 | locus YPL055C, strain LGE1, stronger effect = lower value 0.963 | locus YPL078C, strain atp4, stronger effect = lower value 0.985 | locus YPL106C, strain sse1, stronger effect = lower value 0.969 | locus YPL240C, strain hsp82, stronger effect = lower value 0.988 | locus YPL241C, strain CIN2, stronger effect = lower value 1.01 | locus YPR119W, strain clb2, stronger effect = lower value 0.995 | locus YPR163C, strain tif3, stronger effect = lower value 0.983 | locus YPR167C, strain met16, stronger effect = lower value 0.99 | strain wtn01, stronger effect = lower value 0.995
active: locus YHR079C, strain IRE1, stronger effect = lower value 0.801 | locus YIL125W, strain kgd1, stronger effect = lower value 0.892 | locus YJR066W, strain TOR1, stronger effect = lower value 0.795 | locus YKL068W, stronger effect = lower value 0.917 | locus YKL085W, strain MDH1 (second series), stronger effect = lower value 0.93 | locus YKL085W, strain MDH1, stronger effect = lower value 0.93 | locus YLR113W, strain HOG1, stronger effect = lower value 0.687 | locus YNL183C, strain NPR1, stronger effect = lower value 0.772 | locus YOR231W, strain MKK1, stronger effect = lower value 0.778 | locus YPL256C, strain CLN2, stronger effect = lower value 0.72 | locus YPR141C, strain kar3, stronger effect = lower value 0.896
